# Laboratory results published in paper PMC7862700, “An all-to-all approach to the identification of sequence-specific readers for epigenetic DNA modifications on cytosine”.
# Key:
# Test in all cases: DAPPL (digital affinity profiling via proximity ligation, sequencing); 10 mM Tris-HCl pH 7.5, 50 mM NaCl, 1 mM DTT, 4% glycerol, room temperature, 30 min; GST-TFs on glutathione beads, 16-mer random dsDNA library, 0.1% formaldehyde crosslink after washing; high values mean tight binding
# FLI1 = molecular target: T1, FLI1 (Homo sapiens, UniProt Q01543 1-452); settings: protein: recombinant; tags: N-terminal GST; dsDNA, one strand shown
# T1 sequence: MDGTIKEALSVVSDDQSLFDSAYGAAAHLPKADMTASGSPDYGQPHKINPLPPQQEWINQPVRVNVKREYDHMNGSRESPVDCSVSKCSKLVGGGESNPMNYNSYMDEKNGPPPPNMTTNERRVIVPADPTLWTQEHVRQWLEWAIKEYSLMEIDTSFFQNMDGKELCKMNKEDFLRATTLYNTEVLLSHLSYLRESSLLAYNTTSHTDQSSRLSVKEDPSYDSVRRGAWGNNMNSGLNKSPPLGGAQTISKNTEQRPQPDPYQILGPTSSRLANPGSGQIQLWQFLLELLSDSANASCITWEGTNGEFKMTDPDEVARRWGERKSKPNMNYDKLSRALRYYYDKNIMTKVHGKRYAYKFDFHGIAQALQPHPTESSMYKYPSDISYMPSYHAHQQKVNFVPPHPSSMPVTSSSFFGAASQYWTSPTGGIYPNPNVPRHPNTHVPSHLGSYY
# Summary of the method: (§1)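 Human transcription factors carrying a GST fusion were produced in yeast, bound to glutathione beads, tagged with DNA barcodes and pooled together with a tag-only sample. Each pool was held with 200 nmole of a random double-stranded 16-mer DNA library in Tris/NaCl/DTT/glycerol buffer for 30 min at room temperature, then washed, crosslinked in 0.1% formaldehyde, proximity-ligated with BsaI/T4 ligase (1 h, 37 °C), PCR-amplified and sequenced on an Illumina NextSeq500. Binding signal is the read frequency of each hexamer for a given factor divided by its frequency in the tag-only sample.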
# ELK1 = molecular target: T2, ELK1 (Homo sapiens, UniProt P19419 1-428); settings: protein: recombinant; tags: N-terminal GST; dsDNA, one strand shown
# T2 sequence: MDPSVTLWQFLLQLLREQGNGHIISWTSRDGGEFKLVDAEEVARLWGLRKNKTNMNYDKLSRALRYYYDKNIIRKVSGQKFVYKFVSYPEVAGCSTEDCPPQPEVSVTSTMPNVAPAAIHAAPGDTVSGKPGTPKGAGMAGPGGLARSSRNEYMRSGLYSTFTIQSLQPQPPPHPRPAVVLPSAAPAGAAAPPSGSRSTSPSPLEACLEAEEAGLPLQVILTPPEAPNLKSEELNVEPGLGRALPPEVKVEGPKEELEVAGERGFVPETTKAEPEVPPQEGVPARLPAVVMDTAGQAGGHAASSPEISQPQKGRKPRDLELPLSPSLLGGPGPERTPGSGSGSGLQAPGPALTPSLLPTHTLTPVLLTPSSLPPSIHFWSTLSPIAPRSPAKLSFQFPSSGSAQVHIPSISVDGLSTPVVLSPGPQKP
# Summary of the method: as §1
# GABPA = molecular target: T3, GABPA (Homo sapiens, UniProt Q06546 1-454); settings: protein: recombinant; tags: N-terminal GST; dsDNA, one strand shown
# T3 sequence: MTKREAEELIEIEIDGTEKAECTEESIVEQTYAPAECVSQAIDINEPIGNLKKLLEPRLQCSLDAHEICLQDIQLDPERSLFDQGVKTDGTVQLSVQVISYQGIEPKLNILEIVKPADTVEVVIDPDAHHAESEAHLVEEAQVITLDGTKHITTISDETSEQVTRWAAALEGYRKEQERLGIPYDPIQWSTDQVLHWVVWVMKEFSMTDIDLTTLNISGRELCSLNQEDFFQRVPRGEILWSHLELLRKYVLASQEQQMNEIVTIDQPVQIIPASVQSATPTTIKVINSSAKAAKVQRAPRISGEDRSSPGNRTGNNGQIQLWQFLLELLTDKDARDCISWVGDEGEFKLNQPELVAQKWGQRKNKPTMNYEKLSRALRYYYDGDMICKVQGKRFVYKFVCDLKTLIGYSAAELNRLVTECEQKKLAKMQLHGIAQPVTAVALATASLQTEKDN
# Summary of the method: as §1
# ERG = molecular target: T4, ERG (Homo sapiens, UniProt P11308 1-479); settings: protein: recombinant; tags: N-terminal GST; dsDNA, one strand shown
# T4 sequence: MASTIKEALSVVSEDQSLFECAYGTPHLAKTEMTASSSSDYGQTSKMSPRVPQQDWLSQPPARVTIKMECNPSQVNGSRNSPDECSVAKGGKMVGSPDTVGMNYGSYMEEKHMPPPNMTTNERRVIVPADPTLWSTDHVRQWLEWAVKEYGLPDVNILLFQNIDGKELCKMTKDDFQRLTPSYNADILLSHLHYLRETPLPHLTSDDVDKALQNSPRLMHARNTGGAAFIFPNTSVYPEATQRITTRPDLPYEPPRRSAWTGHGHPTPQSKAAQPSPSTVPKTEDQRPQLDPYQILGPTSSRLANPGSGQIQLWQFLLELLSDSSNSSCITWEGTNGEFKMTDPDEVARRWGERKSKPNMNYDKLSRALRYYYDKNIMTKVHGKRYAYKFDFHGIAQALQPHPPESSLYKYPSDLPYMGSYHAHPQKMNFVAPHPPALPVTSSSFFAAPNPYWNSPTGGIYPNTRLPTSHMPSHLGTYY
# Summary of the method: as §1
# ELF1 = ELF1 (Homo sapiens, UniProt P32519 1-619); settings: protein: recombinant; tags: N-terminal GST; dsDNA, one strand shown
# Summary of the method: as §1
# EHF = molecular target: T5, EHF (Homo sapiens, UniProt Q9NZC4 1-300); settings: protein: recombinant; tags: N-terminal GST; dsDNA, one strand shown
# T5 sequence: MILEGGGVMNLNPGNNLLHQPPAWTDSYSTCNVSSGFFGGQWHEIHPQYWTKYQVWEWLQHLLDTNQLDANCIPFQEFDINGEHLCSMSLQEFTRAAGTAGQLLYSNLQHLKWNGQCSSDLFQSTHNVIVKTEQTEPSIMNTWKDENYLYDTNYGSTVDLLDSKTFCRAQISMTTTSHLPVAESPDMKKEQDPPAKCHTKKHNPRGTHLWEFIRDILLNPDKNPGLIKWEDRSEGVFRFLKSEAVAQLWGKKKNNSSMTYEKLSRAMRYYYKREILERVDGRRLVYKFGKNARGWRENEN
# Summary of the method: as §1
# SPI1 = SPI1 (Homo sapiens, UniProt P17947 1-270); settings: protein: recombinant; tags: N-terminal GST; dsDNA, one strand shown
# Summary of the method: as §1
# SPIB = SPIB (Homo sapiens, UniProt Q01892 1-262); settings: protein: recombinant; tags: N-terminal GST; dsDNA, one strand shown
# Summary of the method: as §1
# ELK3 = molecular target: T6, ELK3 (Homo sapiens, UniProt P41970 1-407); settings: protein: recombinant; tags: N-terminal GST; dsDNA, one strand shown
# T6 sequence: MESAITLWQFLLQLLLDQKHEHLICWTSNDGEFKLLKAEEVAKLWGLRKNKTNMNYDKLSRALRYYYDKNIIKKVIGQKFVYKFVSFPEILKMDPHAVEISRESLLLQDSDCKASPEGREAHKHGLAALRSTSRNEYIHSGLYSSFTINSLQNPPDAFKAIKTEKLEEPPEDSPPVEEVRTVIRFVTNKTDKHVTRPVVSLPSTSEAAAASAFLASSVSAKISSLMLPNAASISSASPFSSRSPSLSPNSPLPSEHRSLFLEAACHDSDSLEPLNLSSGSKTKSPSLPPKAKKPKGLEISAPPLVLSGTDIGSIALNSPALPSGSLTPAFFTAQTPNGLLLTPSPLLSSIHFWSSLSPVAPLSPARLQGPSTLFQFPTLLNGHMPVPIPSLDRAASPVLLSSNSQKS
# Summary of the method: as §1
# FEV = molecular target: T7, FEV (Homo sapiens, UniProt Q99581 1-238); settings: protein: recombinant; tags: N-terminal GST; dsDNA, one strand shown
# T7 sequence: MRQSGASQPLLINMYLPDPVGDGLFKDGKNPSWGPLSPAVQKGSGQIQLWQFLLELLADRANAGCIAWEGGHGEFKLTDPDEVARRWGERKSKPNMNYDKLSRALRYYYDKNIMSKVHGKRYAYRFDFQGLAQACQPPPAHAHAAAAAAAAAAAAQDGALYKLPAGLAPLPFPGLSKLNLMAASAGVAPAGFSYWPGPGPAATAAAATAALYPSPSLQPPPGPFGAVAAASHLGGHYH
# Summary of the method: as §1
# ETV5 = ETV5 (Homo sapiens, UniProt P41161 1-510); settings: protein: recombinant; tags: N-terminal GST; dsDNA, one strand shown
# Summary of the method: as §1
# HSF1 = HSF1 (Homo sapiens, UniProt Q00613 1-529); settings: protein: recombinant; tags: N-terminal GST; chain copies: 3; dsDNA, one strand shown
# Summary of the method: as §1
# SPIC = molecular target: T8, SPIC (Homo sapiens, UniProt Q8N5J4 1-248); settings: protein: recombinant; tags: N-terminal GST; dsDNA, one strand shown
# T8 sequence: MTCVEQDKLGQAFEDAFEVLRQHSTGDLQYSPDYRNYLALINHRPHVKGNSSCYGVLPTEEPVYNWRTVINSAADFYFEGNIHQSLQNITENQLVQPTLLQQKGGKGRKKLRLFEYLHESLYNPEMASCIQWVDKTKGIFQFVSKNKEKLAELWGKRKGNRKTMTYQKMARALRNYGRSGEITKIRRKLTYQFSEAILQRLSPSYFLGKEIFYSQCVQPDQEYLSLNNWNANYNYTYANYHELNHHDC
# Summary of the method: as §1
# ELF4 = ELF4 (Homo sapiens, UniProt Q99607 1-663); settings: protein: recombinant; tags: N-terminal GST; dsDNA, one strand shown
# Summary of the method: as §1
# ELK4 = molecular target: T9, ELK4 (Homo sapiens, UniProt P28324-2 1-405); settings: protein: recombinant; tags: N-terminal GST; dsDNA, one strand shown
# T9 sequence: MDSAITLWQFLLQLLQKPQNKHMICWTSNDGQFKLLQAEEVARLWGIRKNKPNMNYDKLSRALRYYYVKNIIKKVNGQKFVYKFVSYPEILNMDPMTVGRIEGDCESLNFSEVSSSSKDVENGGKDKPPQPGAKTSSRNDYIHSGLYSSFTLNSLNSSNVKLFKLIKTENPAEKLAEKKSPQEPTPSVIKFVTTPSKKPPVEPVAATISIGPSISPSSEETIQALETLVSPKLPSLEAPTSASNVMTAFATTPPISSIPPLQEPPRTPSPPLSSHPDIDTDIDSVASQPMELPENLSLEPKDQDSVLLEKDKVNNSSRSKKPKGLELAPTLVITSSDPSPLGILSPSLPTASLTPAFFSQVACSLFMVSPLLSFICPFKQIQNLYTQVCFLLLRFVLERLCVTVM
# Summary of the method: as §1
# ETV2 = molecular target: T10, ETV2 (Homo sapiens, UniProt O00321 1-342); settings: protein: recombinant; tags: N-terminal GST; dsDNA, one strand shown
# T10 sequence: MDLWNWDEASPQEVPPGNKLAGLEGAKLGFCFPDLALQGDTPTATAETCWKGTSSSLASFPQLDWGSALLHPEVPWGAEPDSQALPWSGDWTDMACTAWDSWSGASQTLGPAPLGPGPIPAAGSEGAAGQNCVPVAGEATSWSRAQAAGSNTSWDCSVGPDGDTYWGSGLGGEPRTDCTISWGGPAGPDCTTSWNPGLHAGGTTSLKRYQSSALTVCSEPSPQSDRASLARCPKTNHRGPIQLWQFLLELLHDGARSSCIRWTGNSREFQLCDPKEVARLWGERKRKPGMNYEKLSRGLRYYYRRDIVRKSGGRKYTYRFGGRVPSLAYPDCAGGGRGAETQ
# Summary of the method: as §1
# ELF3 = molecular target: T11, ELF3 (Homo sapiens, UniProt P78545 1-371); settings: protein: recombinant; tags: N-terminal GST; dsDNA, one strand shown
# T11 sequence: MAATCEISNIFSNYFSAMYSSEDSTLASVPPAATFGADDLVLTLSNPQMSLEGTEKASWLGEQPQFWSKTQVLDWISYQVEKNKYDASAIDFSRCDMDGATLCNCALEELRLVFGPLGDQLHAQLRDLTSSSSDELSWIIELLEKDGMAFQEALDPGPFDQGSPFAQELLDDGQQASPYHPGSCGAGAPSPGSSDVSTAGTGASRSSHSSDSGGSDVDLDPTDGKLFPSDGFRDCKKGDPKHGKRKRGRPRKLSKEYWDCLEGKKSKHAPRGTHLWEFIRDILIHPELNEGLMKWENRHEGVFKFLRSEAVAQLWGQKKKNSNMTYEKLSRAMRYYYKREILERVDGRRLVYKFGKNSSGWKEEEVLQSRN
# Summary of the method: as §1
# ETV1 = ETV1 (Homo sapiens, UniProt P50549 1-477); settings: protein: recombinant; tags: N-terminal GST; dsDNA, one strand shown
# Summary of the method: as §1
# SPIB, sequence (Q01892 whole entry): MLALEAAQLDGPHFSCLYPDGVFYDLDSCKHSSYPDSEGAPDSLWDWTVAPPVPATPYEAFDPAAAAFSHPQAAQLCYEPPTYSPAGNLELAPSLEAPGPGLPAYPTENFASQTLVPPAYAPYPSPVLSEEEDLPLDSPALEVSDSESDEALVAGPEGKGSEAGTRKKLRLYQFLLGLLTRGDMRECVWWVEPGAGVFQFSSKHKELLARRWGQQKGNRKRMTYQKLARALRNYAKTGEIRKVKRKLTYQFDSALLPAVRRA
# ETV5, sequence (P41161 whole entry): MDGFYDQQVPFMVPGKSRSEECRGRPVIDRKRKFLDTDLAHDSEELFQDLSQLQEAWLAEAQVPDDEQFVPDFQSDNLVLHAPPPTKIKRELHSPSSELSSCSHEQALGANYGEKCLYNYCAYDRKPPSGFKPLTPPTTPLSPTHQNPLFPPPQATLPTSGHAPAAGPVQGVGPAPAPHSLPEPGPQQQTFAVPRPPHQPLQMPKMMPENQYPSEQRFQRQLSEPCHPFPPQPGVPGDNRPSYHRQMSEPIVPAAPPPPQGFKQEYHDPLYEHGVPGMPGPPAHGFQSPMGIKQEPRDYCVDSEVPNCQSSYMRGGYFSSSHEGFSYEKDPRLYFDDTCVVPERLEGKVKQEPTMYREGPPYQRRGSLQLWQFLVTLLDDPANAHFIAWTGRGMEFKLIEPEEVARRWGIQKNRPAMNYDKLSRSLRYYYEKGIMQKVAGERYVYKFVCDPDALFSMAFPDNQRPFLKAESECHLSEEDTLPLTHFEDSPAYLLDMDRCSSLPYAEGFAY
# ELF1, sequence (P32519 whole entry): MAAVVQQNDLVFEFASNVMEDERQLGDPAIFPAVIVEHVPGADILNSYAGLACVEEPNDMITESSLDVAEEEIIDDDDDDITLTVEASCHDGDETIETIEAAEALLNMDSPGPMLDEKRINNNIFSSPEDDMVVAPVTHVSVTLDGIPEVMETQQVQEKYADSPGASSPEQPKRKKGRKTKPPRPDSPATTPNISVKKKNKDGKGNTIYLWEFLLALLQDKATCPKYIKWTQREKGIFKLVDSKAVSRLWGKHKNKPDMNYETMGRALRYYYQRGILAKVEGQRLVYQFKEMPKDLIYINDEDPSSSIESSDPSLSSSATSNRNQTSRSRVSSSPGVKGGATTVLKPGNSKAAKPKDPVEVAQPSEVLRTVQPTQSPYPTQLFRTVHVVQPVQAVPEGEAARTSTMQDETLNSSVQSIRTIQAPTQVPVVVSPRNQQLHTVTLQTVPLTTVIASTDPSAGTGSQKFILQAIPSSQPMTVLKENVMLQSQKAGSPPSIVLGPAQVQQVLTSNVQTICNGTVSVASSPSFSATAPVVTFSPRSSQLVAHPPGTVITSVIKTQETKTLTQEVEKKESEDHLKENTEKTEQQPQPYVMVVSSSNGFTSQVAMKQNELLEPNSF
# ELF4, sequence (Q99607 whole entry): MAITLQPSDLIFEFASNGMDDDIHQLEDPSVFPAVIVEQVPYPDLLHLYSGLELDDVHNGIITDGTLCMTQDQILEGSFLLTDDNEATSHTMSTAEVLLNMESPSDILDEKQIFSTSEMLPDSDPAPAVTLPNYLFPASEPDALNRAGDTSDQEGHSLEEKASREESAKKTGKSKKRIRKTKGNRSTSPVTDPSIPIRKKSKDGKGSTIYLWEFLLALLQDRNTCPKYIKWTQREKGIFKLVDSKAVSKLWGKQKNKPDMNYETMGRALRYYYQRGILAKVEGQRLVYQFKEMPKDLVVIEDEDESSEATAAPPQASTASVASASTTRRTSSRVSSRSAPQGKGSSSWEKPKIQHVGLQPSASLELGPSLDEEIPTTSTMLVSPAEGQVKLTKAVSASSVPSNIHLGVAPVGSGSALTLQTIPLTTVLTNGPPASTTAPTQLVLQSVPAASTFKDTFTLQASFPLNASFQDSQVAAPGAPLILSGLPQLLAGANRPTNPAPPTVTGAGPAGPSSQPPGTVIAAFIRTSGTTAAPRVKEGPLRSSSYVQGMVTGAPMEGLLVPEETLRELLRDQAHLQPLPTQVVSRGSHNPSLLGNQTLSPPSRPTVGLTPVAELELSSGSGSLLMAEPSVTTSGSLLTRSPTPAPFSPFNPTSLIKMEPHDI
# ETV1, sequence (P50549 whole entry): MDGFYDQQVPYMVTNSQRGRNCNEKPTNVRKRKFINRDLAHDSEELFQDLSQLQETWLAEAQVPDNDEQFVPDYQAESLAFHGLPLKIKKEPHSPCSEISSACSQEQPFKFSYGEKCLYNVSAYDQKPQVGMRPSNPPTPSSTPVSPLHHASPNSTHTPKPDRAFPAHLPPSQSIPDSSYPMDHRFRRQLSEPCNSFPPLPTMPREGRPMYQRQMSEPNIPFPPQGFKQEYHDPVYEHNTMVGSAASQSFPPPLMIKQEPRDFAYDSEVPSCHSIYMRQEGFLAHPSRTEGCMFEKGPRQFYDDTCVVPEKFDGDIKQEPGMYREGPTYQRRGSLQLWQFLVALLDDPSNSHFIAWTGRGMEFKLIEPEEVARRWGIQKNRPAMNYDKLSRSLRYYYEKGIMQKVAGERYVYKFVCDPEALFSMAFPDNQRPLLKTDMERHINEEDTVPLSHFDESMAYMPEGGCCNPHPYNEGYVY
# HSF1, sequence (Q00613 whole entry): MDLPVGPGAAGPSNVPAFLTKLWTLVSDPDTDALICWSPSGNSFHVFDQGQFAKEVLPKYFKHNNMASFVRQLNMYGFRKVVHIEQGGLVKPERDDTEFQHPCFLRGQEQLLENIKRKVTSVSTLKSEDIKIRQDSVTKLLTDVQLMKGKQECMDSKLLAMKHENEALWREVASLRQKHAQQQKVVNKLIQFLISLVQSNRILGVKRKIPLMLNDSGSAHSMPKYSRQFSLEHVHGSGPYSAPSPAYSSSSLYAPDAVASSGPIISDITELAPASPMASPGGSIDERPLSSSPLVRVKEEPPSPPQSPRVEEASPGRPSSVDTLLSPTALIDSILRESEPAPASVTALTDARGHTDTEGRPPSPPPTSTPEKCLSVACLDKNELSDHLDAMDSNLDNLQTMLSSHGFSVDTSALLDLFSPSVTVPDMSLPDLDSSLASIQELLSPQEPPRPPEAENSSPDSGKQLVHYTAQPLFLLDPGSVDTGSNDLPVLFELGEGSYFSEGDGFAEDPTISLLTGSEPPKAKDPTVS
sequence,measurement,setting,value
TGCGTA,binding signal,FLI1,"1.15 fold enrichment (6-mer frequency, TF over GST control)"
same,binding signal,ELK1,"1.15 fold enrichment (6-mer frequency, TF over GST control)"
same,binding signal,GABPA,"1.06 fold enrichment (6-mer frequency, TF over GST control)"
same,binding signal,ERG,"1.05 fold enrichment (6-mer frequency, TF over GST control)"
same,binding signal,ELF1,"1.1 fold enrichment (6-mer frequency, TF over GST control)"
same,binding signal,EHF,"1.06 fold enrichment (6-mer frequency, TF over GST control)"
same,binding signal,SPI1,"1.17 fold enrichment (6-mer frequency, TF over GST control)"
same,binding signal,SPIB,"1.22 fold enrichment (6-mer frequency, TF over GST control)"
same,binding signal,ELK3,"1.09 fold enrichment (6-mer frequency, TF over GST control)"
same,binding signal,FEV,"1.06 fold enrichment (6-mer frequency, TF over GST control)"
same,binding signal,ETV5,"1.12 fold enrichment (6-mer frequency, TF over GST control)"
same,binding signal,HSF1,"1.06 fold enrichment (6-mer frequency, TF over GST control)"
same,binding signal,SPIC,"1.11 fold enrichment (6-mer frequency, TF over GST control)"
same,binding signal,ELF4,"1.08 fold enrichment (6-mer frequency, TF over GST control)"
same,binding signal,ELK4,"1.27 fold enrichment (6-mer frequency, TF over GST control)"
same,binding signal,ETV2,"1.21 fold enrichment (6-mer frequency, TF over GST control)"
same,binding signal,ELF3,"1.01 fold enrichment (6-mer frequency, TF over GST control)"
same,binding signal,ETV1,"1.24 fold enrichment (6-mer frequency, TF over GST control)"
